# Assay results taken from PubChem BioAssay.
# Activity calls are given as the source filed them.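 Rule for the calls, unless noted: active = fluorescence slope higher than the sample average by over 3 SD (cut at about -0.22 in these data, passing the limit was not always enough); inactive = the rest.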
# Tests used:
# [1] = inhibitors of TNFa-induced NFkB p65 translocation, primary screen, imaging, HUVEC, MLSMR starter and 10KST1 sets (AID 438;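 active = inhibition above 20% together with a positive visual image hit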;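 note: compound added about 3h40 before a 20 min TNFalpha stimulation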;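 for inhibition: signal is the nuclear over cytoplasmic p65 intensity ratio per well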); details: HUVEC TNFa-induced p65 nuclear translocation; cell count: measured here: nuclei count (cytotoxicity indicator), at 2.08 µM; inhibition: at 2 µM, stronger effect = higher value, 0% TNFa-plus-vehicle, 100% no-TNFa wells
# [2] = reduction of polyQ htt aggregates in cells – imaging, exon1htt(103Q)mCFP cells, high-content imaging, primary screen (AID 483;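 active = visual image review flags a hit and inhibition of aggregation exceeds 20%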;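 note: compound exposure lasted 3 days before fixation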;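 for nuclei count: percent of the per-plate median nuclei count of sample wells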); details: exon1htt(103Q)mCFP cell line, aggregate imaging, at 2 µM; inhibition of aggregation: stronger effect = higher value; nuclei count: measured here: cell count, toxicity
# [3] = endothelial E-selectin expression blockers – imaging, HUVEC, immunofluorescence, MLSMR starter and 10KST1 sets, primary screen (AID 487;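 active = visually confirmed hit in the image check and inhibition above 20%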;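 for inhibition: signal is fraction of cell area covered by stained E-selectin grains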;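 for nuclei count: 100% = median nuclei count of all wells on the same plate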); details: HUVEC TNFalpha-induced E-selectin immunofluorescence imaging, at 2 µM; inhibition: stronger effect = higher value; nuclei count: measured here: cell number, toxicity
# [4] = biological target: Voltage-gated potassium channel subunit beta-2 (Rattus norvegicus) (UniProt P62483); experiment: inhibitors of rat Kvbeta2 reductase activity – biochemical, NADPH fluorescence, primary screen (AID 622); details: recombinant KvBeta, 4-cyanobenzaldehyde reduction, at 10 µM, stronger effect = higher value;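 note: slope of raw intensity against log time taken from 70 to 1610 s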
# [5] = biological target: Voltage-gated potassium channel subunit beta-2 (Rattus norvegicus) (UniProt P62483); experiment: enhancers of rat Kvbeta2 NADPH turnover – biochemical, NADPH fluorescence, primary screen (AID 623;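 active = NADPH fluorescence slope more negative than the mean of all samples by about 3 SD, 99.7% confidence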;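 note: fluorescence intensity change per second fitted from 20 to 320 s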); details: Recombinant KvBeta, NADPH fluorescence decrease slope, 10 min; at 10 µM; stronger effect = lower value
# [6] = biological target: Alpha-2C adrenergic receptor (Homo sapiens) (UniProt P18825); experiment: compounds altering alpha2C-coupled GIRK flux – cell-based, HEK293 alpha2C/GIRK1/2, thallium flux, primary screen (AID 624;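 active = fluorescence slope after compound addition differing from the mean of all screened samples at 99.7% confidence, in either direction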;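 note: slope of fluorescence ratio to pre-addition baseline per second over 15 to 24 s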); details: thallium flux BTC fluorescence, at 10 µM, actives lie on both sides
# [7] = blockers of RIG-like receptor reporter activation – cell-based, Sendai virus stimulus, luciferase, 10K MLSCN set, TLR/RLR signaling modifier project, primary screen (AID 602276;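 active = inhibition at or above 50% at 10 µM; inactive = inhibition below 50%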;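 note: firefly luciferase from ISG56 promoter only with Renilla not read in this screen; 0% = Sendai virus plus DMSO and 100% = medium plus DMSO without virus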); details: HEK293 RL24 IRF3 luciferase reporter, at 10 µM, stronger effect = higher value
# [8] = TLR3 IRF3 reporter activation blockers – cell-based, poly I:C stimulus, luciferase, 10K MLSCN set, primary screen (AID 602277;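 active = inhibition of the reporter signal at or above 50%; inactive = inhibition below 50%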); details: HEK293-TLR3 RL24 IRF3 luciferase reporter, at 10 µM, stronger effect = higher value
# Alpha-2C adrenergic receptor (Homo sapiens), sequence (P18825 whole entry, looked up): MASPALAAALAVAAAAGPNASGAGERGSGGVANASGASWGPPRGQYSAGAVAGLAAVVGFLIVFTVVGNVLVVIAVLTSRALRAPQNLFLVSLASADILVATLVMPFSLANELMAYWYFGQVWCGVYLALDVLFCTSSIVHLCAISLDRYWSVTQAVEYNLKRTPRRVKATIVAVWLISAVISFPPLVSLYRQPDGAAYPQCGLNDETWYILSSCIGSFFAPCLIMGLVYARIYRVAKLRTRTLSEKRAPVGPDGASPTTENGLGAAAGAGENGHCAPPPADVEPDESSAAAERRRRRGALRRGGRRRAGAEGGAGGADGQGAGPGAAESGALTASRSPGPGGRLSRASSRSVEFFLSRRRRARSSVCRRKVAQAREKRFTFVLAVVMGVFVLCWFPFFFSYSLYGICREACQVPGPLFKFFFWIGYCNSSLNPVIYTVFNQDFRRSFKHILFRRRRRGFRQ
# Voltage-gated potassium channel subunit beta-2 (Rattus norvegicus), sequence (P62483 whole entry, looked up): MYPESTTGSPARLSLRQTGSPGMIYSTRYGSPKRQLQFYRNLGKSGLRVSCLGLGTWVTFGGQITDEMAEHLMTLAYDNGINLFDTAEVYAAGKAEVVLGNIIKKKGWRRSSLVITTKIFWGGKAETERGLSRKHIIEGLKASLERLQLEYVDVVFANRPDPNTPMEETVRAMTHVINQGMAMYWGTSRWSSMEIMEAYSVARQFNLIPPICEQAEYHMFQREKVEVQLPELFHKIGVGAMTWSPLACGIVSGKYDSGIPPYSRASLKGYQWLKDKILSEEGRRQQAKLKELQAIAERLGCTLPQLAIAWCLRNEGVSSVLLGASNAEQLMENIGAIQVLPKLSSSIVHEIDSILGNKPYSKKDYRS
SMILES,cell count [1],inhibition [1],inhibition of aggregation [2],nuclei count [2],inhibition [3],nuclei count [3],fluorescence slope [4],NADPH fluorescence slope [5],slope [6],inhibition [7],inhibition [8]
CCCNS(=O)(=O)c1ccc(OCC(=O)NCc2ccc3c(c2)OCO3)cc1,434,1.7% (inactive),-1.9% (inactive),108%,-93.9% (inactive),106%,-0.368 (inactive),-6.9e-05 (inactive),0.00408 (inactive),12.8% (inactive),17.9% (inactive)
O=C(Nc1ccccc1C(F)(F)F)c1cc(S(=O)(=O)N2CCOCC2)ccc1F,415,2.8% (inactive),12.8% (inactive),62.3%,-247% (inactive),107%,-0.619 (inactive),2.6e-06 (inactive),0.00704 (inactive),8.22% (inactive),21.8% (inactive)
O=C(NCCCN1CCCC1=O)c1ccc2c(=O)n(Cc3ccco3)c(=S)[nH]c2c1,653,-16.6% (inactive),-35.1% (inactive),74%,-69.5% (inactive),101%,-0.572 (inactive),2.7e-05 (inactive),0.00624 (inactive),0.725% (inactive),-15.6% (inactive)
CCOC(=O)C(C)(C)Sc1nc2c(cnn2-c2ccc(C)cc2)c(=O)[nH]1,387,-1.6% (inactive),-13.4% (inactive),106%,-44.8% (inactive),106%,-0.626 (inactive),-2.5e-05 (inactive),0.00578 (inactive),9.78% (inactive),34% (inactive)
COc1ccc(NS(=O)(=O)c2ccc(NC(C)=O)cc2)cc1OC,352,-8.4% (inactive),2.1% (inactive),99.6%,-3.3% (inactive),76.2%,-0.379 (inactive),1.1e-05 (inactive),0.00616 (inactive),-6.14% (inactive),-66.4% (inactive)
O=C(c1ccc2c(c1)[nH]c(=S)n1c3ccccc3nc21)N1CCN(c2ncccn2)CC1,515,4.8% (inactive),-5.1% (inactive),105%,-28.7% (inactive),114%,-0.347 (inactive),-1.3e-05 (inactive),0.00281 (inactive),13.2% (inactive),19.4% (inactive)
CNC(=O)c1ccsc1NC(=O)CN1C(=O)CCC1=O,469,-5.4% (inactive),10.7% (inactive),90.3%,4.8% (inactive),113%,-0.451 (inactive),-5.2e-05 (inactive),0.00494 (inactive),6.37% (inactive),28.8% (inactive)
Nc1nc2ccccc2n1C(=O)CCc1ccccc1,663,-1.2% (inactive),-11.5% (inactive),69%,-36.3% (inactive),125%,-0.396 (inactive),-3.8e-05 (inactive),0.0047 (inactive),-24.1% (inactive),-73.1% (inactive)
N#CCCNCC1(c2ccccc2)CCCC1,567,-9.1% (inactive),-10.6% (inactive),108%,1.8% (inactive),104%,-0.576 (inactive),-4.5e-05 (inactive),0.00572 (inactive),2.93% (inactive),9.79% (inactive)
CC12CN3CC(C)(CN(C1)C3c1cc(Br)ccc1O)C2=O (stereo not drawn),305,0% (inactive),1.6% (inactive),121%,39% (inactive),83.4%,-0.474 (inactive),-4.6e-06 (inactive),0.00402 (inactive),3.76% (inactive),37.4% (inactive)
COc1ccc(-c2ccc(Nc3ccc(S(=O)(=O)N4CCCC4)cc3)nn2)cc1OC,702,-6.1% (inactive),-4.9% (inactive),103%,-94.1% (inactive),109%,-0.601 (inactive),-4.3e-05 (inactive),0.004 (inactive),-5.55% (inactive),-13.6% (inactive)
O=c1[nH]c(NCc2ccco2)nnc1Cc1ccccc1Cl,643,1.8% (inactive),-15.1% (inactive),111%,-18.6% (inactive),124%,-0.515 (inactive),-0.000182 (inactive),0.0051 (inactive),6.89% (inactive),40.7% (inactive)
CC1CCCCC1NC(=O)c1nn(C)c(=O)c2ccccc12 (stereo not drawn),361,0.7% (inactive),0.4% (inactive),105%,13.7% (inactive),88.6%,-0.621 (inactive),1.8e-06 (inactive),0.00592 (inactive),-1.74% (inactive),2.78% (inactive)
CNC(=O)c1nnn(Cc2ccccc2)c1NC(C)=O,539,-14.7% (inactive),-9.5% (inactive),102%,-73.3% (inactive),92.3%,-0.601 (inactive),4e-05 (inactive),0.00612 (inactive),-13% (inactive),-3.44% (inactive)
CNC(=O)CN(c1ccc(C(C)C)cc1)S(C)(=O)=O,372,-0.8% (inactive),-4.8% (inactive),114%,24.1% (inactive),114%,-0.397 (inactive),1.3e-05 (inactive),0.00372 (inactive),11% (inactive),35.7% (inactive)
CCOC(=O)N1CCN(C(=O)CSc2cc(C)nc3c(-c4ccccc4OC)c(C)nn23)CC1,543,-9.8% (inactive),-34.4% (inactive),122%,14.7% (inactive),110%,-0.54 (inactive),1.2e-05 (inactive),0.00377 (inactive),-11.1% (inactive),-5.36% (inactive)
COC(=O)c1c(NC(=O)CSc2nnc(-c3cccnc3)n2Cc2ccco2)sc(C)c1C,505,-5.5% (inactive),24% (inactive),101%,29.5% (inactive),104%,-0.579 (inactive),-2.7e-05 (inactive),0.00567 (inactive),4.42% (inactive),16.1% (inactive)
Cc1cc(C)c2c(=O)n(CC(=O)N3CCC(Cc4ccccc4)CC3)sc2n1,611,16.6% (inactive),3% (inactive),104%,-6.1% (inactive),121%,-0.559 (inactive),-6.7e-06 (inactive),0.00614 (inactive),20.7% (inactive),46.2% (inactive)
CCOc1ccc(C2C=C(c3ccc(F)cc3)Nc3ncnn32)cc1 (stereo not drawn),548,11.5% (inactive),-15.6% (inactive),74.5%,-113% (inactive),125%,-0.0654 (active),-6.9e-06 (inactive),0.00554 (inactive),6.86% (inactive),12.6% (inactive)
O=C(Cn1cc2c(n1)CCCCC2)N1CCc2ccccc21,708,-3.4% (inactive),18.5% (inactive),103%,-102% (inactive),109%,-0.52 (inactive),-4.3e-05 (inactive),0.00739 (inactive),7.59% (inactive),34.4% (inactive)
O=C(CSc1ncnc2c1oc1ccccc12)Nc1ccccc1C(F)(F)F,657,-2.9% (inactive),-15.8% (inactive),69.1%,-13.2% (inactive),106%,-0.556 (inactive),-5.9e-06 (inactive),0.00657 (inactive),-3.61% (inactive),1.95% (inactive)
COC(=O)c1ccc(NC2(C#N)C(=O)Nc3ccccc32)cc1 (stereo not drawn),246,7.6% (inactive),15% (inactive),95.5%,-208% (inactive),116%,-0.408 (inactive),-1.9e-05 (inactive),0.00466 (inactive),19% (inactive),8.66% (inactive)
CS(=O)(=O)N1CCN(c2ccccc2NC(=O)c2ccc(-c3ccc(Cl)cc3Cl)o2)CC1,194,-3.5% (inactive),32.9% (active),72.7%,24.8% (inactive),54.7%,-0.357 (inactive),2.6e-05 (inactive),0.00896 (inactive),12% (inactive),23.2% (inactive)
CCCCCOc1ccc(C2NC(=O)NC2=O)cc1 (stereo not drawn),804,-5.5% (inactive),-5.5% (inactive),107%,-50.9% (inactive),121%,-0.561 (inactive),-4.1e-05 (inactive),0.00708 (inactive),-12.1% (inactive),-2.6% (inactive)
O=c1[nH]c2sc3c(c2c2nncn12)CCCC3,420,11.2% (inactive),13.5% (inactive),108%,-112% (inactive),111%,-0.499 (inactive),-0.000261 (inactive),0.00486 (inactive),7.28% (inactive),-10% (inactive)
Clc1cc2c(c(Cn3cnc4ccccc43)c1)OCOC2,566,7.5% (inactive),11.8% (inactive),77.2%,4.1% (inactive),89.8%,-0.595 (inactive),-3e-05 (inactive),0.00307 (inactive),7.15% (inactive),-9.55% (inactive)
c1ccc(CC2CCN(C(c3cccs3)c3nnnn3C3CCCC3)CC2)cc1 (stereo not drawn),743,-37.8% (inactive),7.1% (inactive),108%,-31.1% (inactive),99.9%,-0.558 (inactive),3.9e-05 (inactive),0.00517 (inactive),-0.349% (inactive),20.3% (inactive)
Cc1cc(Cl)c(S(=O)(=O)Nc2ccc3c(c2)OCCO3)cc1OCC(N)=O,526,1.8% (inactive),-7.1% (inactive),106%,-79.1% (inactive),113%,-0.516 (inactive),1.1e-05 (inactive),0.00485 (inactive),32.8% (inactive),30.7% (inactive)
